Values joined by “and” are separate entries in the source; they are usually repeats but may differ in a detail not shown here. Equal values may be shown once. About 2,000 (36%) of roughly 5,500 compounds were called active. Another 18% or so got no clear call; they are omitted. Rule as the data show it: active = normalized growth mostly below about 0.91 (no sharp cut-off); inconclusive = no clear call, values can overlap the other calls; inactive = mostly above about 0.92. This is one part of the list.
Assay: chemical genetic growth profiling, strain panel (AID 1159580);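 also: tested at 20 µM; growth read once vehicle control cultures reached saturation at 30 °C; 1 = growth at the plate median or of vehicle wells; lower values mean less growth of the strain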
Conditions: S. cerevisiae deletion strains, growth OD

Measured: normalized growth

COc1ccc(C2CC(=O)c3ccc(OC)cc3O2)cc1 (centres undefined)
active: locus YBR009C, strain hhf1, stronger effect = lower value 0.854 | locus YBR021W, strain FUR4, stronger effect = lower value 0.805 | locus YDL074C, strain BRE1, stronger effect = lower value 0.689 | locus YDL192W, strain arf1, stronger effect = lower value 0.891 | locus YDR162C, strain NBP2, stronger effect = lower value 0.74 | locus YDR195W, strain ref2 1.19 [resistant] | locus YDR318W, strain mcm21, stronger effect = lower value 0.906 | locus YDR392W, strain spt3, stronger effect = lower value 0.538 | locus YDR502C, strain sam2, stronger effect = lower value 0.882 | locus YEL061C, strain CIN8, stronger effect = lower value 0.905 | locus YER155C, strain BEM2 (second series), stronger effect = lower value 0.683 | locus YER167W, strain BCK2, stronger effect = lower value 0.89 | locus YGL086W, strain mad1, stronger effect = lower value 0.898 | locus YGL240W, strain doc1, stronger effect = lower value 0.786 | locus YGL248W, strain PDE1, stronger effect = lower value 0.843 | locus YGL253W, strain hxk2, stronger effect = lower value 0.891 | locus YGR135W, strain pre9, stronger effect = lower value 0.857 | locus YGR229C, strain SMI1, stronger effect = lower value 0.504 | locus YGR252W, strain gcn5, stronger effect = lower value 0.628 | locus YHR030C, strain SLT2, stronger effect = lower value 0.744 and 0.843 | locus YHR129C, strain ARP1, stronger effect = lower value 0.882 | locus YHR142W, strain chs7, stronger effect = lower value 0.842 | locus YIL066C, strain RNR3, stronger effect = lower value 0.793 | locus YIR030C, strain dcg1, stronger effect = lower value 0.92 | locus YJL095W, strain BCK1, stronger effect = lower value 0.523 and 0.838 | locus YJL164C, strain tpk1, stronger effect = lower value 0.898 | locus YJL166W, strain qcr8, stronger effect = lower value 0.859 | locus YJR066W, strain TOR1, stronger effect = lower value 0.805 | locus YKL009W, strain mrt4, stronger effect = lower value 0.862
inactive: locus YAL021C, strain ccr4, stronger effect = lower value 0.953 | locus YAL026C, strain drs2, stronger effect = lower value 0.939 | locus YAL030W, strain snc1, stronger effect = lower value 0.954 | locus YBL061C, strain skt5, stronger effect = lower value 0.948 | locus YBR023C, strain chs3, stronger effect = lower value 0.915 | locus YBR171W, strain sec66, stronger effect = lower value 0.936 | locus YBR229C, strain ROT2, stronger effect = lower value 0.963 | locus YBR231C, strain swc5, stronger effect = lower value 0.921 | locus YBR279W, strain paf1, stronger effect = lower value 0.95 | locus YCL011C, strain gbp2, stronger effect = lower value 0.928 | locus YCL016C, strain dcc1, stronger effect = lower value 0.939 | locus YCL029C, strain bik1, stronger effect = lower value 0.923 | locus YCL061C, strain MRC1, stronger effect = lower value 0.932 | locus YCL069W, strain vba3, stronger effect = lower value 0.961 | locus YCR088W, strain abp1, stronger effect = lower value 0.957 | locus YDL005C, strain med2, stronger effect = lower value 0.96 | locus YDL035C, strain GPR1, stronger effect = lower value 0.872 | locus YDL040C, strain nat1, stronger effect = lower value 0.956 | locus YDL101C, strain DUN1, stronger effect = lower value 0.9 | locus YDL185W, strain tfp1, stronger effect = lower value 0.938 | locus YDR001C, strain nth1, stronger effect = lower value 0.951 | locus YDR069C, strain doa4, stronger effect = lower value 0.953 | locus YDR101C, strain arx1, stronger effect = lower value 0.93 | locus YDR137W, strain rgp1, stronger effect = lower value 0.966 | locus YDR159W, strain sac3, stronger effect = lower value 0.929 | locus YDR297W, strain sur2, stronger effect = lower value 0.948 | locus YDR334W, strain swr1, stronger effect = lower value 0.961 | locus YDR335W, strain msn5, stronger effect = lower value 0.953 | locus YDR388W, stronger effect = lower value 0.955 | locus YEL003W, strain gim4, stronger effect = lower value 0.94 | locus YEL037C, strain rad23, stronger effect = lower value 0.962 | locus YEL061C, strain CIN8 (second series), stronger effect = lower value 0.967 | locus YER015W, strain faa2, stronger effect = lower value 0.96 | locus YER016W, strain bim1, stronger effect = lower value 0.963 | locus YER110C, stronger effect = lower value 0.937 | locus YER111C, strain swi4, stronger effect = lower value 0.959 | locus YER155C, strain BEM2, stronger effect = lower value 0.979 | locus YFR010W, strain ubp6, stronger effect = lower value 0.954 | locus YGL078C, strain dbp3, stronger effect = lower value 0.958 | locus YGL167C, strain pmr1, stronger effect = lower value 0.938 | locus YGL173C, strain kem1, stronger effect = lower value 0.931 | locus YGL227W, strain vid30, stronger effect = lower value 0.959 | locus YHR013C, strain ard1, stronger effect = lower value 0.866 | locus YHR027C, strain rpn1, stronger effect = lower value 0.965 | locus YHR079C, strain IRE1 (second series), stronger effect = lower value 0.97 | locus YHR079C, strain IRE1, stronger effect = lower value 0.878 | locus YHR094C, strain hxt1, stronger effect = lower value 0.956 | locus YHR200W, strain rpn10, stronger effect = lower value 0.929 | locus YIL073C, strain SPO22, stronger effect = lower value 0.772 | locus YIL125W, strain kgd1, stronger effect = lower value 0.94 | locus YJL092W, strain hpr5, stronger effect = lower value 0.957 | locus YJL095W, strain BCK1 (second series), stronger effect = lower value 0.927 | locus YJL115W, strain asf1, stronger effect = lower value 0.954 | locus YJL129C, strain trk1, stronger effect = lower value 0.992 | locus YJL134W, strain LCB3, stronger effect = lower value 0.975 | locus YJL154C, strain vps35, stronger effect = lower value 0.977 | locus YJL168C, strain set2, stronger effect = lower value 0.95 | locus YJL187C, strain SWE1 (second series), stronger effect = lower value 0.868 | locus YJL187C, strain SWE1, stronger effect = lower value 0.948 | locus YJR043C, strain POL32, stronger effect = lower value 0.861

Reference: PubChem BioAssay AID1159580 (chemical genetic matrix, 2015)
